The target of this assay is furin, P09958. As to the kind of experiment: furin cleavage Z-score vs untreated control; higher = more cleavage, active = 3.5 or more, inactive = 1 or less, 8 variable residues between constant flanks. The method in brief:
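To give the cleavage Z-score, log read counts were set against furin-free reactions, lowess-adjusted and scaled by median absolute deviation. These counts came from PCR adapter-tagged, sequenced DNA released when purified furin cut 8-mer peptides fused to a cDNA oligonucleotide and held on magnetic beads by their N-terminus. Digests were 0.01 ml, 1:10 enzyme:substrate, in 50 mM HEPES pH 7.5 with CaCl2 and NaCl, for 7.5, 15 or 30 min.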

The other results are listed elsewhere or left out. How many sequences the whole screen found active is unknown.

Sequence of furin, P09958 (P09958 whole entry, the tested form may be a part): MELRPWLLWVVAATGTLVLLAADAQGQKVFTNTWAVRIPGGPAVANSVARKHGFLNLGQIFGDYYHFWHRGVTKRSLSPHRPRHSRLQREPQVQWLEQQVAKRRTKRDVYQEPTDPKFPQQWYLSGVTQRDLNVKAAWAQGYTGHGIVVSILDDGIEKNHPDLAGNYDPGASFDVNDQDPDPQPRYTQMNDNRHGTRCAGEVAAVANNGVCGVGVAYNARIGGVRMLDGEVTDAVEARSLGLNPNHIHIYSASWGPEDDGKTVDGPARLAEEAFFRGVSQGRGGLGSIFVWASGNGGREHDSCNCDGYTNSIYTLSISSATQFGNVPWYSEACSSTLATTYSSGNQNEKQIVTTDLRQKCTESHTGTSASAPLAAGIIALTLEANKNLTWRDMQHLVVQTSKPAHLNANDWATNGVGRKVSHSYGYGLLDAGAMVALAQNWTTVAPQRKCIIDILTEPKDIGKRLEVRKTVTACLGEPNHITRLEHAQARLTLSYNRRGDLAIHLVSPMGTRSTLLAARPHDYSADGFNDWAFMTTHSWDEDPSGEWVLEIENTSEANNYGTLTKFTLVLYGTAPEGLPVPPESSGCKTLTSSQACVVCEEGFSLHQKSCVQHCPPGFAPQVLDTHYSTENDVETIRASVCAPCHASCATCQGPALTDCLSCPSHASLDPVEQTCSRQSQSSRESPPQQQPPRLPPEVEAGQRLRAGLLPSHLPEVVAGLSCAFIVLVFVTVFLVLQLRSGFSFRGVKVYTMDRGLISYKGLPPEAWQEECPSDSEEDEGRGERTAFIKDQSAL

Consider CAGLYHVTNDAGNASASA [HC260], for which the “furin cleavage Z-score” value runs as follows: (7.5 min) 0.615 (inactive); (15 min) -1.34 (inactive); (30 min) -0.664 (inactive).
Turning to CATLGFGAYMAGNASASA [HC791], the “furin cleavage Z-score” value is 0.163 (inactive) (7.5 min), -1.28 (inactive) (15 min) and 0.49 (inactive) (30 min).
In the case of CAKPAKSARSAGNASASA [FS-811], the “furin cleavage Z-score” value (7.5 min) is -0.364 (inactive), the “furin cleavage Z-score” value (15 min) was -0.316 (inactive) and the “furin cleavage Z-score” value (30 min) was 0.253 (inactive).
As for CARSRREASGAGNASASA [FS-2311], the “furin cleavage Z-score” value was 3.7 (active) (7.5 min), 2.31 (15 min) and 2.33 (30 min).
Consider CAKSARSVRAAGNASASA [FS-1673], for which the “furin cleavage Z-score” value (7.5 min) was 6.74 (active), the “furin cleavage Z-score” value (15 min) is 6.73 (active) and the “furin cleavage Z-score” value (30 min) was 7 (active).
With CARVCRCARAAGNASASA [FS-3116], the “furin cleavage Z-score” value (7.5 min) was 5.97 (active), the “furin cleavage Z-score” value (15 min) was 5.83 (active) and the “furin cleavage Z-score” value (30 min) is 6.08 (active).
On the same counts, the results for CARARRDPRAAGNASASA [FS-2643] are 9.64 (active), 9.59 (active) and 9.18 (active).
On the same counts, the results for CASSSRDPRAAGNASASA [FS-1573] are -1.14 (inactive), 0.526 (inactive) and 1.07.
For CAQPARSVRLAGNASASA [FS-1389], the “furin cleavage Z-score” value is, setting by setting: (7.5 min) -0.0259 (inactive); (15 min) 0.85 (inactive); (30 min) 0.452 (inactive).
As to CARSRRPADTAGNASASA [FS-3210], the “furin cleavage Z-score” value runs as follows: (7.5 min) -0.916 (inactive); (15 min) -0.606 (inactive); (30 min) -2.54 (inactive).
For the sequence CAVQPEKGGRAGNASASA [HC1444], the “furin cleavage Z-score” value (7.5 min) is -2.15 (inactive), the “furin cleavage Z-score” value (15 min) is -2.12 (inactive) and the “furin cleavage Z-score” value (30 min) was -0.412 (inactive).
Consider CADAMEECSQAGNASASA [HC1803], for which the “furin cleavage Z-score” value is -1.34 (inactive) (7.5 min), 0.113 (inactive) (15 min) and -0.929 (inactive) (30 min).
On to CAVVCCSMLYAGNASASA [HC2065], for which the “furin cleavage Z-score” value (7.5 min) is -0.464 (inactive), the “furin cleavage Z-score” value (15 min) is -0.469 (inactive) and the “furin cleavage Z-score” value (30 min) was -1.46 (inactive).
On to CATFPINAYTAGNASASA [HC1190], for which the “furin cleavage Z-score” value by setting is: (7.5 min) -0.0204 (inactive); (15 min) -1.04 (inactive); (30 min) -0.568 (inactive).
On the same counts, the results for CARAPRSPRAAGNASASA [FS-3183] are 9.2 (active), 8.63 (active) and 8.05 (active).
On the same counts, the results for CARSLRSQIRAGNASASA [FS-2309] are 0.116 (inactive), -1.95 (inactive) and 0.712 (inactive).
With CARSRRSPRAAGNASASA [FS-1794], the “furin cleavage Z-score” value is 11.3 (active) (7.5 min), 13.6 (active) (15 min) and 9.99 (active) (30 min).
Turning to CARSGRSIINAGNASASA [FS-3080], the “furin cleavage Z-score” value by setting is: (7.5 min) -0.514 (inactive); (15 min) 0.929 (inactive); (30 min) 1.74.
With CARSRRSAFHAGNASASA [FS-2819], the “furin cleavage Z-score” value is 8.26 (active) (7.5 min), 9.19 (active) (15 min) and 8.92 (active) (30 min).
On the same counts, the results for CARAPRSKVPAGNASASA [FS-2251] are 0.556 (inactive), 0.0997 (inactive) and 1.62.
Consider CARSRRSQINAGNASASA [FS-2383], for which the “furin cleavage Z-score” value (7.5 min) came out at 1.8, the “furin cleavage Z-score” value (15 min) is 3.75 (active) and the “furin cleavage Z-score” value (30 min) was 2.57.
Taken in the same sequence, the figures for CARSRRSYSCAGNASASA [FS-3238] were 0.584 (inactive), 1.19 and 2.38.
Consider CARAPRDSDAAGNASASA [FS-2546], for which the “furin cleavage Z-score” value is, setting by setting: (7.5 min) -0.983 (inactive); (15 min) 0.168 (inactive); (30 min) 0.352 (inactive).
Taken in the same sequence, the figures for CATGWLAGLFAGNASASA [HC378] were 1, 1.08 and 0.703 (inactive).
As to CATTPCSGSCAGNASASA [HC1940], the “furin cleavage Z-score” value (7.5 min) is -1.36 (inactive), the “furin cleavage Z-score” value (15 min) is -1.27 (inactive) and the “furin cleavage Z-score” value (30 min) is -2.07 (inactive).
As for CAVQLINTNGAGNASASA [HC366], the “furin cleavage Z-score” value was 0.569 (inactive) (7.5 min), -1.46 (inactive) (15 min) and 0.762 (inactive) (30 min).
Regarding CARTVVLTESAGNASASA [HC1326], the “furin cleavage Z-score” value is 0.659 (inactive) (7.5 min), 0.273 (inactive) (15 min) and -0.545 (inactive) (30 min).
As for CATPSRCVRIAGNASASA [FS-203], the “furin cleavage Z-score” value reads like this: (7.5 min) 0.645 (inactive); (15 min) -1.67 (inactive); (30 min) -0.417 (inactive).
CAAASLRAFTAGNASASA [HC1537]: the “furin cleavage Z-score” value was -0.944 (inactive) (7.5 min), -0.499 (inactive) (15 min) and -0.478 (inactive) (30 min).
For the sequence CATPSRAGRAAGNASASA [FS-99], the “furin cleavage Z-score” value runs as follows: (7.5 min) 3.27; (15 min) 3.92 (active); (30 min) 2.86.
Consider CATPSRMIRTAGNASASA [FS-1425], for which the “furin cleavage Z-score” value is 4.04 (active) (7.5 min), 5.44 (active) (15 min) and 5.33 (active) (30 min).
Regarding CAQKKRGGPAAGNASASA [WN3], the “furin cleavage Z-score” value is 0.322 (inactive) (7.5 min), -1.02 (inactive) (15 min) and 0.637 (inactive) (30 min).
Take CAQKLETFWAAGNASASA [HC1038]: the “furin cleavage Z-score” value by setting is: (7.5 min) 2.24; (15 min) -0.183 (inactive); (30 min) -1.19 (inactive).
Consider CALLARGGRAAGNASASA [HC1626], for which the “furin cleavage Z-score” value is, setting by setting: (7.5 min) 3.15; (15 min) 3.33; (30 min) 3.52 (active).
Taken in the same sequence, the figures for CAQPARIGRAAGNASASA [FS-1152] were 5.34 (active), 7.28 (active) and 7.16 (active).
Regarding CAMGECSQHLAGNASASA [HC1696], the “furin cleavage Z-score” value is, setting by setting: (7.5 min) 2.31; (15 min) 0.612 (inactive); (30 min) 1.45.
On to CAVVCCGMSYAGNASASA [HC102], for which the “furin cleavage Z-score” value runs as follows: (7.5 min) -1.2 (inactive); (15 min) -0.443 (inactive); (30 min) -0.831 (inactive).
Regarding CAGACYSIEPAGNASASA [HC1595], the “furin cleavage Z-score” value was -0.464 (inactive) (7.5 min), -0.533 (inactive) (15 min) and -1.27 (inactive) (30 min).
As for CADVMEECSQAGNASASA [HC1810], the “furin cleavage Z-score” value runs as follows: (7.5 min) 0.0621 (inactive); (15 min) 0.463 (inactive); (30 min) -0.158 (inactive).
Consider CAEVVTSDWVAGNASASA [HC2211], for which the “furin cleavage Z-score” value reads like this: (7.5 min) -1.36 (inactive); (15 min) -1.03 (inactive); (30 min) -1.22 (inactive).
As for CAFLLALLSCAGNASASA [HC249], the “furin cleavage Z-score” value (7.5 min) is -0.759 (inactive), the “furin cleavage Z-score” value (15 min) is -1.73 (inactive) and the “furin cleavage Z-score” value (30 min) is -0.995 (inactive).
For the sequence CAHANRTGRAAGNASASA [FS-130], the “furin cleavage Z-score” value (7.5 min) was found to be 3.34, the “furin cleavage Z-score” value (15 min) is 5.9 (active) and the “furin cleavage Z-score” value (30 min) was 5.93 (active).
For CAHAVGIFRAAGNASASA [HC748], the “furin cleavage Z-score” value is -0.783 (inactive) (7.5 min), -0.538 (inactive) (15 min) and 0.453 (inactive) (30 min).

The values above are taken from the supplement of paper PMC3545927.
